Data reported in PubChem BioAssay (NCI).
Compounds without any hit were thinned out: in the full panel of roughly 83,000, 20% have a hit.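 Each cell line was grown in a 96-well plate and treated with one concentration of compound for 48 hours. Values below 10 were considered active.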 Active and inactive are the calls of the source.

What was measured:
Assay in all cases: NCI-60 one-dose screen, 48 h (100 = growth as untreated, 0 = no growth, -100 = all killed)
Conditions in all cases: 10 µM unless noted
NCI-H23 lung = test system: NCI-H23 lung
NCI-H226 lung = test system: NCI-H226 lung
NCI-H322M lung = test system: NCI-H322M lung
HOP-62 NSCLC = test system: HOP-62 NSCLC
NCI-H460 lung = test system: NCI-H460 lung
HOP-92 NSCLC = test system: HOP-92 NSCLC
NCI-H522 lung = test system: NCI-H522 lung
A549/ATCC NSCLC = test system: A549/ATCC NSCLC
786-0 renal = test system: 786-0 renal
COLO 205 colon = test system: COLO 205 colon
DU-145 prostate = test system: DU-145 prostate
K-562 leukemia = test system: K-562 leukemia
MALME-3M melanoma = test system: MALME-3M melanoma
MDA-MB-231 breast = test system: MDA-MB-231 breast
RXF 393 renal = test system: RXF 393 renal
SF-268 CNS = test system: SF-268 CNS
SF-295 CNS = test system: SF-295 CNS
SF-539 CNS = test system: SF-539 CNS
UACC-257 melanoma = test system: UACC-257 melanoma
M14 melanoma = test system: M14 melanoma

Measured: growth

CCOC(=O)C1OC1(c1ccccc1)c1ccccc1 (stereo not given)
inactive: NCI-H23 lung 111% | NCI-H226 lung 106% | NCI-H322M lung 120% | HOP-62 NSCLC 118% | NCI-H460 lung 109% | HOP-92 NSCLC 107% | NCI-H522 lung 107% | A549/ATCC NSCLC 84.3% | 786-0 renal 117% | COLO 205 colon 119% | DU-145 prostate 108% | K-562 leukemia 109% | MALME-3M melanoma 110% | MDA-MB-231 breast 98.9% | RXF 393 renal 113% | SF-268 CNS 94.2% | SF-295 CNS 113% | SF-539 CNS 106% | UACC-257 melanoma 95.7% | M14 melanoma 107%

CC(=O)N1N=C(c2ccc(C)cc2)CC1c1ccc(Oc2ccc(Br)cc2)cc1 (stereo not given)
inactive: NCI-H23 lung 83.1% | NCI-H226 lung 90.1% | NCI-H322M lung 73.9% | HOP-62 NSCLC 83.6% | NCI-H460 lung 98.4% | HOP-92 NSCLC 89.4% | NCI-H522 lung 83.2% | A549/ATCC NSCLC 81.5% | 786-0 renal 80% | COLO 205 colon 97.7% | DU-145 prostate 91.4% | K-562 leukemia 75.3% | MALME-3M melanoma 87.6% | MDA-MB-231 breast 85.7% | RXF 393 renal 92.8% | SF-268 CNS 79.5% | SF-295 CNS 94.4% | SF-539 CNS 94.7% | UACC-257 melanoma 96% | M14 melanoma 88.3%

CC[C@H](CC[C@@H](C)[C@H]1CC[C@H]2[C@@H]3/C(=C/c4cccnc4)C(=O)C4=CC(=O)CC[C@]4(C)[C@H]3CC[C@]12C)C(C)C
inactive: NCI-H23 lung 69.3% | NCI-H226 lung 87.5% | NCI-H322M lung 98.4% | HOP-62 NSCLC 99.2% | NCI-H460 lung 98.5% | HOP-92 NSCLC 81.6% | NCI-H522 lung 91% | A549/ATCC NSCLC 54.4% | 786-0 renal 105% | COLO 205 colon 113% | DU-145 prostate 103% | K-562 leukemia 76.4% | MALME-3M melanoma 97.6% | MDA-MB-231 breast 95.2% | RXF 393 renal 91.2% | SF-268 CNS 103% | SF-295 CNS 86.5% | SF-539 CNS 105% | UACC-257 melanoma 87.8% | M14 melanoma 88%

C#CCn1c2c(c3ccccc31)C[C@]1(C)[C@H]3CC[C@@H]4[C@@H]5C(=CCC[C@H]5C(=C)C)CC[C@@]4(C)[C@]3(C)CC[C@H]1C2(C)C
inactive: NCI-H23 lung 106% | NCI-H226 lung 102% | NCI-H322M lung 103% | HOP-62 NSCLC 97.1% | NCI-H460 lung 99.8% | HOP-92 NSCLC 124% | NCI-H522 lung 96.5% | A549/ATCC NSCLC 102% | 786-0 renal 106% | COLO 205 colon 104% | DU-145 prostate 108% | K-562 leukemia 91.9% | MALME-3M melanoma 110% | MDA-MB-231 breast 101% | RXF 393 renal 128% | SF-268 CNS 97.8% | SF-295 CNS 107% | SF-539 CNS 97.1% | UACC-257 melanoma 108% | M14 melanoma 100%

CC1(C)NCCC[C@]2(C)[C@H]3CC[C@@H]4[C@H]5[C@H](C(=O)/C=C/c6ccccn6)CC[C@]5(CO)CC[C@@]4(C)[C@]3(C)CC[C@@H]12
active: COLO 205 colon -74.3% | K-562 leukemia -2.17%
inactive: NCI-H23 lung 72.9% | NCI-H226 lung 85.5% | NCI-H322M lung 86.4% | HOP-62 NSCLC 77% | NCI-H460 lung 25.1% | HOP-92 NSCLC 35.6% | NCI-H522 lung 54.4% | A549/ATCC NSCLC 36.9% | 786-0 renal 85.4% | DU-145 prostate 67.7% | MALME-3M melanoma 73.6% | MDA-MB-231 breast 71.1% | RXF 393 renal 56.7% | SF-268 CNS 78.7% | SF-295 CNS 88.8% | SF-539 CNS 86.1% | UACC-257 melanoma 64% | M14 melanoma 61.1%

Cc1cc(Cl)nc(N(CCNc2ccnc3cc(Cl)ccc23)Cc2ccco2)n1
active: 786-0 renal -9.46% | RXF 393 renal -15.7% | SF-539 CNS -41.6%
inactive: NCI-H23 lung 45.6% | NCI-H226 lung 70.3% | NCI-H322M lung 70.6% | HOP-62 NSCLC 25.6% | NCI-H460 lung 31.7% | HOP-92 NSCLC 57% | NCI-H522 lung 53.2% | A549/ATCC NSCLC 60.6% | COLO 205 colon 50.9% | DU-145 prostate 52.2% | K-562 leukemia 16.2% | MALME-3M melanoma 81.3% | MDA-MB-231 breast 19.3% | SF-268 CNS 66.7% | SF-295 CNS 59.4% | UACC-257 melanoma 115% | M14 melanoma 55.3%

CC(=O)n1c(/C(C#N)=C/c2ccc(N(C)C)cc2)cc2ccccc21
active: SF-295 CNS 7.39%
inactive: NCI-H23 lung 40.5% | NCI-H226 lung 61.1% | NCI-H322M lung 53.3% | HOP-62 NSCLC 31.3% | NCI-H460 lung 15% | HOP-92 NSCLC 70.9% | NCI-H522 lung 23.1% | A549/ATCC NSCLC 48.8% | 786-0 renal 41.3% | COLO 205 colon 16.5% | DU-145 prostate 35.8% | K-562 leukemia 15% | MALME-3M melanoma 57% | MDA-MB-231 breast 44.7% | RXF 393 renal 24.6% | SF-268 CNS 56.9% | SF-539 CNS 17.1% | UACC-257 melanoma 68.6% | M14 melanoma 26.8%

Cc1ccc2c(c1)c1nc3cc(C)c(C)cc3nc1n2CCN(C)C
inactive: NCI-H23 lung 13.5% | NCI-H322M lung 16.3% | HOP-62 NSCLC 23.8% | HOP-92 NSCLC 32.1% | NCI-H522 lung 31.2% | A549/ATCC NSCLC 12.2% | 786-0 renal 26.5% | DU-145 prostate 20.5% | MDA-MB-231 breast 19.3% | RXF 393 renal 16.2% | SF-268 CNS 30.3% | SF-539 CNS 11.4% | UACC-257 melanoma 13.1% | M14 melanoma 13.3%
active: NCI-H226 lung 7.71% | NCI-H460 lung 9.12% | COLO 205 colon -5.24% | K-562 leukemia 8.09% | MALME-3M melanoma -8.13% | SF-295 CNS 5.24%
